# Laboratory results as given in PubChem BioAssay (NCI).
# About 79,000 compounds went through this panel and 15% of them were active in at least one assay; those are over-represented in the sample as a whole. Values without a mark were called inactive. Activity calls are given as the source filed them. Rule as the data show it: active = growth inhibition above about 70%; inactive = the rest.
# Tests used:
# [1] = NCI Yeast Anticancer Drug Screen. Data for the rad50 strain (AID 155);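 also: 0% = growth of vehicle-only cultures of the same strain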; settings: S. cerevisiae rad50 strain growth inhibition; at 50.0 µM; stronger effect = higher value
# Procedure, shortened: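 DNA repair mutant yeast, compound exposure, growth read-out; inhibition is taken relative to vehicle.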
# [2] = NCI Yeast Anticancer Drug Screen. Data for the mec2-1 strain (AID 157); settings: S. cerevisiae mec2-1 strain, at 50.0 µM, stronger effect = higher value
# Procedure, shortened: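 mec2-1 yeast strain, carrying an alteration in DNA damage repair or cell cycle control, was exposed to compounds; growth inhibition was measured relative to vehicle-treated controls.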
# [3] = NCI Yeast Anticancer Drug Screen. Data for the sgs1 mgt1 strain (AID 161);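 also: 0% = growth of cultures given vehicle only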; settings: S. cerevisiae sgs1 mgt1 strain, at 50.0 µM, stronger effect = higher value
# Procedure, shortened: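 This yeast growth screen uses a strain with defined DNA-repair lesions; compound-treated growth is compared with vehicle-treated growth.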
# [4] = NCI Yeast Anticancer Drug Screen. Data for the cln2 rad14 strain (AID 165);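 also: 0% = growth equal to vehicle treated cultures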; settings: S. cerevisiae cln2 rad14 strain, at 50.0 µM, stronger effect = higher value
# Procedure, shortened: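 Yeast carrying cln2 and rad14 alterations (cell cycle control and DNA damage repair) were exposed to compounds. Growth inhibition was measured against vehicle-treated controls.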
# [5] = NCI Yeast Anticancer Drug Screen. Data for the bub3 strain (AID 167); settings: S. cerevisiae bub3 mutant strain, at 50.0 µM, stronger effect = higher value
# Procedure, shortened: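 In this screen, a yeast mutant lacking normal mitotic checkpoint function is challenged with compound. Relative growth versus vehicle gives the inhibition value.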
# [6] = NCI Yeast Anticancer Drug Screen. Data for the mlh1 rad18 strain (AID 175); settings: S. cerevisiae mlh1 rad18 strain growth inhibition; at 50.0 µM; stronger effect = higher value
# Procedure, shortened: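 Growth inhibition of the yeast strain was measured after compound exposure and expressed relative to vehicle-treated controls. The strain carries defined defects in DNA damage repair.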
Compound,growth inhibition [1],growth inhibition [2],growth inhibition [3],growth inhibition [4],growth inhibition [5],growth inhibition [6]
O=C1C=C[C@@H](COC2OC(CO)C(O)C(O)C2O)O1 (some centres not stated),6.35%,-28.8%,5.25%,15.8%,24.9%,27.8%
Cc1ccc(NC(=O)C(C)S)cc1 (configuration not stated),24.6%,11.6%,29.1%,38.6%,25.7%,32.4%
CSCSCC(CO)NC(=O)/C(C)=C\c1c(C)[nH]c(=O)[nH]c1=O (configuration not stated),-3.35%,-2%,-2.35%,-7%,8.4%,-13.1%
COc1csn[n+]1-c1ccc(C)cc1,7.7%,3.65%,9.45%,7.5%,14.8%,9.65%
COc1cc([N+](=O)[O-])ccc1C(=O)NC(CCC(=O)O)C(=O)O (configuration not stated),-12.6%,-19.9%,19.1%,-20.4%,28.6%,-22.1%
O=C1CCCCCCCCCCOCCCCO1,-2.4%,2.9%,14.8%,24.1%,27.7%,-13.4%
c1ccc2c(c1)Cc1ccc3ccccc3c1-2,56%,28.7%,34.4%,35.8%,64.3%,35.1%
O=C(COc1ccccc1)OC1CCCC1,17.6%,-13.4%,-9.8%,-1.9%,-3.05%,4.55%
COC1=C2CC(C)CC(OC)C(OC(C)=O)C(C)/C=C(\C)C(OC(N)=O)C(OC)/C=C\C=C(/C)C(=O)NC(=CC1=O)C2=O (configuration not stated),90% (active),91% (active),92.2% (active),87.2% (active),90.7% (active),89.4% (active)
COc1cc(C2SC(N)=Nc3c2c(C)nn3C(=O)c2ccccc2O)ccc1O (configuration not stated),-4.9%,24.1%,22.5%,-1.35%,40.4%,16%
C=CC[N+](CC)(CC)CC,12.3%,-0.45%,2.35%,12.3%,19.4%,13.3%
C=CCOC(=O)C(F)(F)F,0.15%,-4.25%,-0.7%,4.35%,6.85%,-1.4%
CCCCC(=O)OCC(=O)[C@]1(O)Cc2c(O)c3c(c(O)c2[C@@H](OC2CC(NC(=O)C(F)(F)F)C(O)C(C)O2)C1)C(=O)c1c(OC)cccc1C3=O (some centres not stated),19.5%,21.3%,29.9%,4.9%,53%,30.8%
O=Cc1ccc(N2OC(c3ccc([N+](=O)[O-])cc3)C(c3ccc([N+](=O)[O-])cc3)C2c2ccc([N+](=O)[O-])cc2)cc1 (configuration not stated),13.2%,-1.75%,14.7%,25.4%,0.95%,28.9%
C[n+]1cccc(/C=C/C(=O)Nc2ccccc2)c1,5.8%,7%,-24.1%,5.95%,12.1%,19.4%
Nc1c(N2CCCCC2)c(=O)nc2[nH]/c(=C\c3ccco3)c(=O)n12,5.45%,-26.1%,10.9%,-21.4%,8.8%,-7.6%
CS(=O)(=O)/C=C/c1ccccc1,-19.4%,-8.15%,-7.35%,1.8%,-2.1%,0.75%
O=P(O)(O)Oc1ccc(NCCO)cc1,-9.5%,-5%,3.3%,17.4%,7.55%,-13.9%
Cc1nsc2[nH]c(=O)n(Nc3ccc(O)cc3)c(=O)c12,-13.6%,1.1%,-18.7%,8.75%,5%,-4.9%

Compound,growth inhibition [1],growth inhibition [2],growth inhibition [3],growth inhibition [4],growth inhibition [5],growth inhibition [6]
O=C1OCC/C1=C\c1cccc([N+](=O)[O-])c1,10.4%,14.4%,11.2%,-42.7%,22.5%,26.9%
COC(=O)N/N=C/c1ccc(C)cc1,-4.1%,-8.05%,-10%,-37.9%,-3.9%,-4.1%
NCc1ccccc1[N+](=O)[O-],11.4%,6.2%,3.5%,-1.6%,3.5%,12%
NC(=O)c1cn2ccccc2c1[N+](=O)[O-],8.25%,27.6%,3.35%,-20.2%,2.8%,5.2%
c1ccc(C2SCCCS2)cc1,33.2%,5.25%,17.8%,18.4%,-4.5%,18.4%
COc1cc2c(c3c1/c(=N\N=c1/c4ccccc4n(C)c4c5c(cc(OC)c14)OC(C)(C)C=C5)c1ccccc1n3C)C=CC(C)(C)O2,70% (active),13.6%,64.5%,48%,36.9%,27.4%
Nc1ccnc2cc(Cl)ccc12,17.4%,4.45%,3.3%,2.6%,-4.05%,26.6%
O/N=C(\c1ccccc1)C1c2ccccc2-c2ccccc21,-10.1%,-17.9%,-19.9%,21.4%,-5.9%,-17.4%
Cc1ccccc1CN(C)CCCO,4.1%,-13%,-16.8%,-16.1%,-3.85%,1.05%
Nc1nc(N)c2nc(-c3ccc(O)cc3)c(-c3ccc(O)cc3)nc2n1,-15.5%,-4%,0.15%,50.6%,7.9%,-13.6%
CCc1nc(N)nc(N)c1-c1ccc(OC)c([N+](=O)[O-])c1,3.25%,-14.7%,-27.2%,24.9%,-21.4%,7.9%
O=C(/C=C/c1ccccc1)NC1C=Nc2ccc(Cl)cc2NC1=O (configuration not stated),39%,53.7%,38.5%,23%,28.2%,26.2%
O=S(=O)(c1ccc(Cl)cc1)c1ccccc1C1=NCCN1,-37.8%,-44.9%,-5.7%,6.3%,-43.8%,-23.8%
CN(C)C(=O)NCc1cccnc1,-21.8%,10.9%,0.35%,-78.2%,-3.45%,-10.7%
OC(c1ccccc1)(c1ccccc1)C1CC1,6.2%,-6.9%,1.6%,7%,-19.2%,10.9%
COc1ccc(CC(N)C(=O)OC(C)C)cc1 (configuration not stated),-16.3%,-12.3%,-5.05%,-36%,11%,1.4%
CCOC(=O)c1c(SC(=O)c2ccc(C(C)(C)C)cc2)n(-c2ccccc2)c(=S)n(-c2ccccc2)c1=O,31.1%,0.55%,26.8%,6.45%,40%,18.9%
COc1ccc2c(c1)OC(c1cccnc1)C(c1ccccc1)C2=O (configuration not stated),-5.45%,-27.9%,17.9%,15.4%,16.1%,-0.05%
